Laboratory results from PMC7819943, “Rice protein-binding microarrays: a tool to detect cis-acting elements near promoter regions in rice”.
The full ranking holds about 39,000 sequences; the median of “fluorescence intensity (a.u.)” is about 4,300, and the highest 2% start at about 39,000. Shown is part of a subset that was picked to be rich in the highest values.

molecular target: T1, OsSMF1 (Oryza sativa, UniProt Q6ZLB0 1-436); assay: protein-binding microarray (RPBM); PBS, 2% BSA, 51.3 ng/ul salmon testes DNA, 50 uM zinc acetate, 200 nM TF, 25 C, 1 h; high values mean tight binding; conditions: protein: recombinant; tags: N-terminal polyhistidine and DsRed monomer fusion (pET32a); chain copies: 2; label: CyDye5-dUTP incorporated in the synthesized complementary strand; 3' TTTTT single-stranded linker to array surface; dsDNA, one strand shown
T1 sequence: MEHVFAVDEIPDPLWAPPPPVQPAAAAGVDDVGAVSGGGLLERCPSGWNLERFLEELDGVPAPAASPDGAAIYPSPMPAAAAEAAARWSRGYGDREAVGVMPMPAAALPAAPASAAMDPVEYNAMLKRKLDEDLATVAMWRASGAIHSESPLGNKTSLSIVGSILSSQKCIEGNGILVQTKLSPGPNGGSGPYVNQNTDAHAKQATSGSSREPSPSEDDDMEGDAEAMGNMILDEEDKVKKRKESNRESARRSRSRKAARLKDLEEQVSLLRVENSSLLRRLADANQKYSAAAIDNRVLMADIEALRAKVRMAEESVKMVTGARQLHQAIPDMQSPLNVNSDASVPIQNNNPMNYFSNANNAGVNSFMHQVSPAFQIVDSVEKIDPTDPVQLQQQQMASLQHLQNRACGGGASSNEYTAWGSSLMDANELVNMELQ
In short: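 Per-feature fluorescence intensity (arbitrary units), read on an Axon 4000B scanner, is the binding signal. Transcription factors carrying an N-terminal polyhistidine tag and DsRed fusion were expressed in E. coli BL21-CodonPlus and purified on Ni–NTA. A custom Agilent array, made double-stranded by primer extension with Cy5-dUTP and blocked with 2% BSA, was incubated with 200 nM protein in PBS, 2% BSA, salmon testes DNA and 50 µM zinc acetate at 25 °C for 1 h and then washed.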

Sequence	binding signal
GATCTAGCCGACTCGATCCCGCCGATGACGATTCCATCCCCGGAGTCACCTAGTGCAG	39300 fluorescence intensity (a.u.)
TCAAGGACCTCGTCATCCTCTCAGGTAACACACTTTCCCTCGGAGTCACCTAGTGCAG	3780 fluorescence intensity (a.u.)
TCATAATATTATAAATTTGGACAAAGATATATCATATCACCGGAGTCACCTAGTGCAG	3150 fluorescence intensity (a.u.)
ACGATCGGTGACGACGAGCGACGACGCGGCATGAAGACGCCGGAGTCACCTAGTGCAG	3300 fluorescence intensity (a.u.)
AGCTATCATGTAAGCGTCACGTCAATGCGATGCAGGGGCGCGGAGTCACCTAGTGCAG	4630 fluorescence intensity (a.u.)
TAGTAGATCTAGTATTTTATCTTTAGTCCATCTACCGAGCCGGAGTCACCTAGTGCAG	28500 fluorescence intensity (a.u.)
TCCTCCTTCCTTCCACCTCACCCCAACCCCAACCCCAACCCGGAGTCACCTAGTGCAG	4080 fluorescence intensity (a.u.)
GGTGTCACGTAAGCGCCACGTCAGCGAACCGCCCTCCAAACGGAGTCACCTAGTGCAG	26600 fluorescence intensity (a.u.)
ACAGGAGCACCATCAACAGCTGACAACTTGGCATTGGTATCGGAGTCACCTAGTGCAG	3680 fluorescence intensity (a.u.)
TTAACAGTTGGTTACTAGTCCTAATTAATTCAGTAGCAATCGGAGTCACCTAGTGCAG	4700 fluorescence intensity (a.u.)
TTCTGTAACTTTTCCAACTCACCTTCCTCGCTTCCCACGCCGGAGTCACCTAGTGCAG	4820 fluorescence intensity (a.u.)
GCTTAATAAATTCGTCTCGCGGTTTAATGTTGGATTCTGTCGGAGTCACCTAGTGCAG	3670 fluorescence intensity (a.u.)
CGCCGAGCTGCCACGCTCGCGTCGCGTCCAGATGCGCGCGCGGAGTCACCTAGTGCAG	3680 fluorescence intensity (a.u.)
GTTTTATTGTTGAATTTTATATATTGTCACGTCCCCTTTTCGGAGTCACCTAGTGCAG	4350 fluorescence intensity (a.u.)
AACGTGCCACTTTACCTGACGTGATGAAACAATATTATCACGGAGTCACCTAGTGCAG	3320 fluorescence intensity (a.u.)
CATGCTATGTGCTCAAAGGGCAACGGTCGACGTGTGCCTTCGGAGTCACCTAGTGCAG	4110 fluorescence intensity (a.u.)
CCCCATCCTAGATGGAACAACCACGTCATCTCATGGGTGACGGAGTCACCTAGTGCAG	14800 fluorescence intensity (a.u.)
TCCACATGCTAATTTGTGGTGTCAGATACCTGAATACTCCCGGAGTCACCTAGTGCAG	41400 fluorescence intensity (a.u.)
CCGAAGGAGTACGTGCCAAGTCGGCCCATCAGGCCCACGTCGGAGTCACCTAGTGCAG	4010 fluorescence intensity (a.u.)
CTCCTCACACATTCCCACGCACACATTTCCCCATGCACATCGGAGTCACCTAGTGCAG	3180 fluorescence intensity (a.u.)
GTATTGCTGCTGTGATGGAACAAGCTCAGCAGGGTGACATCGGAGTCACCTAGTGCAG	3290 fluorescence intensity (a.u.)
CATCGCCGCGCGTGCACCAGAGGACCAGACCGACCGGCGTCGGAGTCACCTAGTGCAG	50200 fluorescence intensity (a.u.)
TTCCAACCCGCCCCGTGTGCTGACGTGGCAGCCATGTTGGCGGAGTCACCTAGTGCAG	19300 fluorescence intensity (a.u.)

Sequence	binding signal
GCACATGACTGTGCAAACGCTGTTCCTGATCTGAGTAAGACGGAGTCACCTAGTGCAG	4170 fluorescence intensity (a.u.)
TGAGAATACCAGATGACAAAAGGTGACAGTAGTTAGGAACCGGAGTCACCTAGTGCAG	4190 fluorescence intensity (a.u.)
CGTATATGTATATATACATACTTTATACACATATATATACCGGAGTCACCTAGTGCAG	3360 fluorescence intensity (a.u.)
CACGCGCCGGTGCCTTGCGCCGTCACCGTGCCAGCCCAGCCGGAGTCACCTAGTGCAG	5670 fluorescence intensity (a.u.)
CGGCGCCTAGACTGCGTATCGTAGCTGTCGAACGTGTCGTCGGAGTCACCTAGTGCAG	3640 fluorescence intensity (a.u.)
TTATATACTCCCTCTTTCCACGTAAGTTACATTTATTACTCGGAGTCACCTAGTGCAG	7340 fluorescence intensity (a.u.)
CGAGGATTTGAGATCTGAGATGGCACGGACACTAGACAACCGGAGTCACCTAGTGCAG	3440 fluorescence intensity (a.u.)
ATCTCCATCTGGCGAGCAGAGGCCGGGGAGGGAGGGGCGCCGGAGTCACCTAGTGCAG	3870 fluorescence intensity (a.u.)
ATGCTATTATATAAGAGAAAATATAATGATGCTGGCCGTGCGGAGTCACCTAGTGCAG	3240 fluorescence intensity (a.u.)
GATCAAATTGCCACGTAAGCGCCACGTCAATGCCATGTCACGGAGTCACCTAGTGCAG	48000 fluorescence intensity (a.u.)
GCGTGGAGTGGAGAGTGGAGAGGCATGGGAGGCATGGCAGCGGAGTCACCTAGTGCAG	42900 fluorescence intensity (a.u.)
AACTGGAACCCTTAGCCACTGTGAGGTGTACATCTGACAACGGAGTCACCTAGTGCAG	4990 fluorescence intensity (a.u.)
CGATTTACTTCAAATTTTAGAGGATCAGATCCGACGAAATCGGAGTCACCTAGTGCAG	42900 fluorescence intensity (a.u.)
AAAACGACCGGTTTTGACGTAAATCCACAAGGCGTTATGACGGAGTCACCTAGTGCAG	58400 fluorescence intensity (a.u.)
CGAAGTCGTGCTGCGCTCCGACTCAGCTGCATCGTCACTCCGGAGTCACCTAGTGCAG	5960 fluorescence intensity (a.u.)
CGGAAACAGATCATCAAACCCATACGTCAGTGATCCAAGTCGGAGTCACCTAGTGCAG	3410 fluorescence intensity (a.u.)
AGCGACGAGTAAACAAAGCGCGGCGTAGCATGTGATGTGGCGGAGTCACCTAGTGCAG	4440 fluorescence intensity (a.u.)
CACACCCTTACTGTAGCTATCACTGCACAAAGCCAAAACCCGGAGTCACCTAGTGCAG	43600 fluorescence intensity (a.u.)
GGCCGCGTGCGTGTGTCCAAACCTTCTCCACGCATTTCCTCGGAGTCACCTAGTGCAG	4220 fluorescence intensity (a.u.)
TTTCAATTATTTAGGTATTAACATTAACTACTTTACTAACCGGAGTCACCTAGTGCAG	14800 fluorescence intensity (a.u.)
GTTAGTGCCACGTGGCGCCTTCCCATTCGACCGCCGCCCGCGGAGTCACCTAGTGCAG	42100 fluorescence intensity (a.u.)
ATACTTCCATTTGTGCCATACATTTTGTCATTTCGACCTGCGGAGTCACCTAGTGCAG	3330 fluorescence intensity (a.u.)
CTCCAAATTAGTATCCAAACATCCGATGTGACATGGACTTCGGAGTCACCTAGTGCAG	4370 fluorescence intensity (a.u.)
